Assay outcomes: PubChem, National Center for Advancing Translational Sciences (NCATS)
LASV entry inh: inhibitors of Lassa virus binding or cell entry | Lassa virus pseudotype entry inhibition, cell reporter | Potency, µM (titrated, usually from 37.9 µM), usual class: inhibitors | 1.2% of 300,000 active; calls by dose curve; tested in HEK293 cells; note: nearly all actives have a fitted effect of over 50% in size
FMDV antiviral: antivirals against foot and mouth disease virus; FMDV antiviral cell-based qHTS; Potency, µM (series often up to 57.9 µM), most hits filed as inhibitors; 1.2% of 410,000 active; AID 1159524; calls by dose curve; tested in HEK293T cells; note: read-out not given here; nearly all actives have a fitted effect of over 45% in size
Marburg entry inh: blocks Marburg virus binding to or entry into cells | Marburg virus pseudotyped entry inhibition, cell reporter | Potency, µM (series often up to 37.8 µM), actives largely listed as inhibitors | 1.8% of 300,000 active | AID 540276; calls by dose curve; tested in HEK293 cells
HCMV inh: blocks human cytomegalovirus replication. AID 1259415. HFF cells, HCMV-luciferase reporter, 72 h; stronger effect = lower value. 4.5% of 410,000 active. activity change, negative = inhibition, % at 57.5 µM; in the data active = activity change below about -60%; inconclusive = no clear call, values can overlap the other calls; inactive = above about -39%
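Two-dose cell screen: HFF monolayers treated with compounds and infected with luciferase-expressing HCMV at 1 PFU/cell, 72 h at 37C, then lysed for luciferase measurement.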
Vaccinia Venus: vaccinia inhibition (Venus reporter); Potency, µM (series often up to 36.5 µM), most hits filed as inhibitors; 0.46% of 330,000 active; AID 720580; Vaccinia virus Venus reporter expression, fluorescence; calls by dose curve; tested in A549 cells; note: nearly all actives have a fitted effect of over 30% in size
Vaccinia mCherry: vaccinia inhibition (mCherry reporter) | Potency, µM (titrated, usually from 36.5 µM), hits mostly inhibitors | Vaccinia virus mCherry reporter infection, fluorescence | 0.63% of 310,000 active; calls by dose curve; tested in A549 cells; note: nearly all actives have a fitted effect of over 35% in size
G2M arrest HeLa: causes HeLa cells to arrest in G2/M phase | shares compounds with Marburg entry inh | HeLa cell cycle G2/M arrest, Hoechst DNA content imaging | Potency, µM, actives largely listed as inhibitors | 60% of 25 active | AID 2441
WI-38 tox: counter-screen for perinucleolar compartment inhibitors: WI-38 cytotoxicity | 120 tested, under 10 active | WI-38 normal lung fibroblasts, ATPLite luminescence ATP viability, 24 h | Potency, µM (top dose mostly 46.1 µM), hits mostly inhibitors | shares compounds with Marburg entry inh | AID 2729
PNC inh conf: confirmation of perinucleolar compartment assembly inhibitors. AID 2730. Potency, µM (highest dose often 46.1 µM), hits mostly inhibitors. shares compounds with Marburg entry inh. 50% of 120 active. PC3M PTB-GFP, PNC prevalence imaging, 16 h
PC3M casp3-7: counter-screen for PNC inhibitors: PC3M caspase 3/7 activation. shares compounds with Marburg entry inh. PC3M-GFP caspase 3/7 activation, luminescence, 24 h. activity change, positive = activation, % at 46.1 µM. 120 tested, under 10 active
Numbers stand for hits; 0 = inactive; ? = inconclusive; - = not tested or not shown; ! = repeats disagree; [ ] = remark or other dose. Only some compounds are listed: those with a hit (about 6.5% of all), similar ones and a draw of the others. Unless noted, calls come from the whole dose curve; as a rule, active = well fitted curve in the direction sought with a large enough effect; inconclusive = small, poorly fitted or top-dose-only effect, or another doubt; inactive = no such curve, though single readings can be large; an effect the other way counts as inactive or inconclusive.

SMILES	LASV entry inh	FMDV antiviral	Marburg entry inh	HCMV inh	Vaccinia Venus	Vaccinia mCherry	WI-38 tox	PNC inh conf	PC3M casp3-7	others
O=C(COC(=O)Cc1ccc(Br)cc1)NCC1CCCCC1	0	0	0	?	0	0	-	-	-
Cc1cc(C)n(CCCN2CCC(C(=O)Nc3cccc(-c4cccc(F)c4)c3)CC2)n1	0	?	12.6µM	-99.8	?	?	-	-	-
O=c1[nH]c(SCc2ccccc2[N+](=O)[O-])nc2nc[nH]c12	-	0	-	?	0	0	-	-	-
CCOCCCN(C(=O)Nc1ccc(Cl)cc1)C1CCN(C(C)=O)CC1	0	0	-	0	0	0	-	-	-
Cc1ccc2c(c1)N(C(=O)N1CCC(C(=O)NC3CCCCCC3)CC1)CC(C)O2 (configuration not stated)	0	0	-	0	0	0	-	-	-
O=[N+]([O-])c1cc(C(F)(F)F)ccc1N1CCN(S(=O)(=O)c2ccc3c(c2)CCCC3)CC1	0	?	?	-96.3	0	0	-	-	-
CCOc1ccc(CN(C)CC(=O)Nc2cc(OC)c([N+](=O)[O-])cc2C)cc1	0	?	0	0	0	0	0	0	0
Cc1ccc(NC(=O)C2(c3cccs3)CCOCC2)cc1Cl	0	0	-	0	0	0	-	-	-
C=CCNC(=S)N/N=C(\C)c1ccccn1	0.21µM	?	0.26µM	-103	-	-	0	5µM	0
O=C(COC(=O)Cc1ccsc1)NCC1CCCCC1	0	0	0	0	0	0	0	0	0
Nc1[nH]nc2nc3ccccc3cc12	0	0	?	0	0	0	-	-	-
CCN(CC)C(=O)c1cccnc1	-	-	-	0	-	-	-	-	-
CNC1=C(N(C(C)=O)c2ccc(Br)cc2)C(=O)c2ccccc2C1=O	5.62µM	8.91µM	2.31µM	-99.8	5.62µM	?	?	?	?
COC(=O)c1c(-c2ccccc2)csc1NC(=O)c1c(-c2ccccc2)noc1C	0.89µM	?	1µM	-79	0	6.3µM	0	4µM	0
C/C(N)=C(/C#N)C(=O)COC(=O)c1cc(C)n(-c2ccc(F)cc2)c1C	?	0	2µM	0	0	?	0	12.6µM	0
COc1cc([C@@H]2c3cc4c(cc3[C@H](O)C3COC(=O)[C@@H]32)OCO4)cc(OC)c1OC (some centres not stated)	?	-	?	-	-	-	-	-	-	G2M arrest HeLa=0.022
O=C(O)c1ccc(-c2nc(-c3ccccc3)c(-c3ccccc3)[nH]2)cc1	?	0	0	0	0	0	-	-	-
Cc1ccc(S(=O)(=O)N(C)c2ccc(OCC(=O)Nc3nc4ccccc4s3)cc2)cc1	?	?	15µM	-80	0	?	0	?	0
COc1cc(C2c3cc4c(cc3OC(NCCc3ccccc3)C2C)OCO4)cc(OC)c1OC (configuration not stated)	?	0	?	-82.0	?	?	-	-	-
CN1CCN(CCCN2c3ccccc3Sc3ccc(S(=O)(=O)N(C)C)cc32)CC1	-	?	-	0	0	?	-	-	-
CCOC(=O)c1cnn(-c2ccc(OC)cc2)c1C1CCN(C(=O)OC(C)(C)C)CC1	?	0	?	0	0	0	-	-	-
COC(=O)c1ccc(C)c(NC(=O)c2c(-c3ccccc3)noc2C)c1	0	-	0	0	0	0	-	-	-
O=[N+]([O-])c1cc(/C=N/Nc2nc3ccccc3[nH]2)c(O)cc1O	10µM	0	8.9µM	-99	?	2.8µM	0	28µM	0
CCOC(=O)CSc1nc2c(sc3ccc([N+](=O)[O-])cc32)c(=O)n1Cc1ccco1	0	0	0	0	0	0	0	0	0
COc1cc(/C=N/NC(=O)c2ccc(CSc3nc4ccccc4[nH]3)cc2)cc(OC)c1OC	?	?	?	0	0	0	0	0	0
